# PubChem BioAssay AID588726 (The Scripps Research Institute Molecular Screening Center, 2011)
# The campaign covered roughly 360,000 compounds. About 8,200 (2.3%) were called active. No stated cut-off is given here; in the data, active means inhibition above about 27%; inactive means the rest. Only a selection was taken, and actives are over-represented in it overall.
# Molecular target: Fructose-bisphosphate aldolase (Mycobacterium tuberculosis (strain ATCC 25618 / H37Rv)) (UniProt P9WQA3)
# Test: M. tuberculosis aldolase activity blockers – biochemical, fluorescence, strain H37Rv, primary screen (AID 588726);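 further: 0% = vehicle and 100% = reference inhibitor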
# Settings: purified M. tuberculosis FBA, fluorescence read-out, at 1 µM, stronger effect = higher value
# Chain of Fructose-bisphosphate aldolase (Mycobacterium tuberculosis (strain ATCC 25618 / H37Rv)) (P9WQA3 whole entry, looked up): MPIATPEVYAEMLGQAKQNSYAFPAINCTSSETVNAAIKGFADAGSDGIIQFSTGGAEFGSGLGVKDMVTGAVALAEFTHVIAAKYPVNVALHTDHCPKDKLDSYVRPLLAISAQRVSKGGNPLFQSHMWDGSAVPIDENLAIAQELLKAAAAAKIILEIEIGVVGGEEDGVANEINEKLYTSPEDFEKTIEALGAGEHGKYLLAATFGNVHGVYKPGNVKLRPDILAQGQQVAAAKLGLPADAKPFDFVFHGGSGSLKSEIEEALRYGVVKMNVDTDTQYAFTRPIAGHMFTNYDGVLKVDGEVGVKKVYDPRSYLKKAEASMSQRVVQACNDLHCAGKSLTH
row,Compound,inhibition
1,Cc1ccc(NC(=O)COC(=O)CN2CCSC2=O)cc1F,-1.26% (inactive)
2,COc1ccc2cc(C(=O)C3CCCN(C(=O)c4sc(C)nc4C)C3)ccc2c1 (stereo not drawn),162% (active)
3,O=C1NC(c2cccc(Cl)c2)Nc2ccccc21 (stereo not drawn),30.3% (active)
4,Cc1cccn2c(=O)c3cc(C(=O)NC4CCCCC4)sc3nc12,9.42% (inactive)
5,Cc1ccc(-n2nc(-c3ccco3)cc2C(=O)NCc2cccnc2)cc1,-1.53% (inactive)
6,N#C[C@]1(S(=O)(=O)c2ccccc2)C[C@@H]2ON=C(c3cccc(Br)c3)[C@@H]2C1,2.3% (inactive)
7,COc1cc(CO)ccc1OCC(=O)Nc1cccc2ccccc12,-1.87% (inactive)
8,CC(C)(C)NC(=O)c1cc(NC(=O)c2ccco2)cc(NC(=O)c2ccco2)c1,1.27% (inactive)
9,CCCCC(=O)Nc1ccc2c(c1)C(=O)NC2=O,42.1% (active)
10,COCCNC(=O)/C(C#N)=C/c1nc(N(C)C)n(-c2ccc(F)cc2)c1Cl,0.71% (inactive)
11,CN(C)c1nc(-c2cccnc2)nc(-c2ccc(Cl)cc2)c1C#N,-3.84% (inactive)
12,O=C1c2ccccc2NC(c2ccccn2)N1NS(=O)(=O)c1ccccc1 (stereo not drawn),11.3% (inactive)
13,CCC(=O)c1ccc(OC(=O)/C=C/c2cc(OC)c(OC)c(OC)c2)cc1,4.81% (inactive)
14,CCc1ccc(C(=O)NN=C2CCCCCC2)s1,2.93% (inactive)
15,COC(=O)c1ccc(C2C(Oc3ccccc3C)C(=O)N2CCc2ccc(OC)c(OC)c2)cc1 (stereo not drawn),-0.68% (inactive)
16,CC1(C)C2CC[C@]3(C)C(CC=C4[C@@H]5C[C@@](C)(CO)CC[C@]5(C(=O)O)CC[C@]43C)[C@@]2(C)CC[C@@H]1O (stereo partly drawn),0.29% (inactive)
17,CCCCn1c(N)c(N(CC(C)C)C(=O)c2cnc(C)cn2)c(=O)[nH]c1=O,0.47% (inactive)
18,NC(=S)NN=Cc1ccc(OC(=O)COc2cc(Cl)c(Cl)cc2Cl)cn1,4.26% (inactive)
19,Cc1cc(C(=O)COc2ccc(Br)cc2F)c(C)n1C1CC1,0.29% (inactive)
20,O=C(N/N=C/c1cccc([N+](=O)[O-])c1)C1CC(=O)N(c2ccc(Br)cc2)C1 (stereo not drawn),2.78% (inactive)
21,O=C(OCCO)c1cc(Cl)c(C(=O)OCCO)cc1Cl,-2.53% (inactive)
22,CCCCC(CC(C)O)c1n[nH]c(=S)n1-c1ccccc1 (stereo not drawn),2% (inactive)
23,O=C(CN1CCN(C2CCS(=O)(=O)C2)CC1)N1N=C(c2ccc(Cl)cc2)CC1c1ccco1 (stereo not drawn),-0.95% (inactive)
24,Cc1ccc(CCCOC(=O)C[N+]2(C)CCCC2)cc1,2.21% (inactive)
25,COc1ccc(-c2oc3ncnc(NCCCO)c3c2-c2ccc(OC)cc2)cc1,58.3% (active)

row,Compound,inhibition
1,CCN1CC=C2C(C#N)=C(N)C(C#N)(C#N)[C@H](c3ccoc3)[C@H]2C1,28% (active)
2,CC(C)c1ccc(C(=O)OC2CCOC2=O)cc1 (stereo not drawn),-2.02% (inactive)
3,CC(=O)NS(=O)(=O)c1ccc(NC(=O)/C=C/c2ccccc2Cl)cc1,6.43% (inactive)
4,Cc1cc(=O)n2nc(N3CCC(C(=O)Nc4c(F)c(F)c(F)c(F)c4F)CC3)sc2n1,-1.25% (inactive)
5,CN(Cc1ccccc1)C(=O)CCNC(=O)Cn1cnc2ccccc2c1=O,5.26% (inactive)
6,CC1(C)Cc2c(sc(NC(=O)C(=O)N3CCOCC3)c2C#N)CO1,1.66% (inactive)
7,O=S1(=O)CC/C(=N\Nc2ccc(F)cc2)c2ccsc21,0.47% (inactive)
8,CC(C)=CCCC1(C)C=Cc2c(ccc3c2[nH]c2cc(O)c(C)cc23)O1 (stereo not drawn),-3.09% (inactive)
9,CCCC(C(=O)NCc1ccco1)N(C(=O)CNS(=O)(=O)c1ccccc1)C1CCCC1 (stereo not drawn),0.18% (inactive)
10,CC1(C(=O)Nc2cccc3c2CCCC3)CCN1C(=O)CCc1ccc(Cl)cc1Cl (stereo not drawn),0% (inactive)
11,CCOC(=O)CNC(=O)CSc1ncccc1-c1nc2ccccc2[nH]1,8.03% (inactive)
12,CCOC(=O)c1c(-c2ccccc2)oc2ccc(OC(=O)N(C)C)cc12,38.7% (active)
13,CCC12CN3CC(CC)(CN(C1)C31C(=O)N(C)c3ccc(C)cc31)C2=O (stereo not drawn),-4.48% (inactive)
14,COc1ccc(-c2oc3ncn(Cc4ccco4)c(=N)c3c2-c2ccc(OC)cc2)cc1,7.98% (inactive)
15,Cc1ccc(S(=O)(=O)NCc2ccc(C(=O)NC3CCC(C)CC3)cc2)cc1 (stereo not drawn),-7.12% (inactive)
16,O=C(NN1C(=O)C2C3C=CC(C3)C2C1=O)c1ccco1 (stereo not drawn),8.04% (inactive)
17,Cc1ccc(/C([O-])=C(/C(=S)NCc2ccco2)[n+]2ccccc2)cc1[N+](=O)[O-],1.54% (inactive)
18,O=C(CCNC(=O)c1ccc(Br)cc1)NCC(c1ccco1)N1CCCCC1 (stereo not drawn),-0.35% (inactive)
19,Cc1ccnc(NC(=O)C2CCN(S(=O)(=O)c3c(C)c(C)cc(C)c3C)CC2)c1,1.99% (inactive)
20,CN(CCc1ccccn1)C(=O)c1ccc(OC2CCN(Cc3ccccn3)CC2)cc1,3.08% (inactive)
21,Cc1ccc2cc(C#N)c(NCCNC(=S)NCCCN3CCOCC3)nc2c1,11.2% (inactive)
22,Cc1ccccc1C(=O)NCCN=C1NS(=O)(=O)c2ccccc21,0.52% (inactive)
23,Cc1cc(NC(=O)CN2C(=O)NC(CCc3ccccc3)C2=O)no1 (stereo not drawn),0.86% (inactive)
24,Cc1cc(C)cc(OCC(=O)NNC(=O)c2cc3ccccc3oc2=O)c1,1.86% (inactive)
25,COc1ccc(CNC(=O)c2ccc(NS(=O)(=O)c3ccc4[nH]c(=O)[nH]c4c3)cc2)cc1OC,-1.09% (inactive)

row,Compound,inhibition
1,CCN(CC(=O)Nc1cc(Cl)ccc1C)C(=O)CSCc1ccc(C)cc1,2.85% (inactive)
2,O=C(c1ccccc1Cl)N(Cc1ccccc1F)N1C(=O)CCCC1=O,-2.23% (inactive)
3,CCCCC(NS(=O)(=O)c1ccc(C)cc1)C(=O)Oc1ccc2c3c(c(=O)oc2c1)CCC3 (stereo not drawn),61.7% (active)
4,O=C(COc1cc(Cl)c(Cl)cc1Cl)NC(=O)NC1CCCC1,5.04% (inactive)
5,C#Cc1cc(N2CCN(C(=O)c3ccoc3)CC2)n2nc(-c3cccc(Cl)c3)cc2n1,51.1% (active)
6,CC12CCC(C(=O)N(CCC#N)CCC#N)(CC1=O)C2(C)C (stereo not drawn),1.36% (inactive)
7,CCN(C(=O)CSc1cccc[n+]1[O-])c1ccccc1,0.35% (inactive)
8,Cc1cc(C)c2nc3nc(C)cc(C)c3c(N)c2c1,42.9% (active)
9,CCN1CCN(C(=O)c2ccc(CN(c3ccc(C)c(C)c3)S(C)(=O)=O)cc2)CC1,-1.53% (inactive)
10,O=C(c1c(F)cccc1F)N1CCN(c2ncc(Br)cn2)CC1,-0.3% (inactive)
11,COc1ccc(S(=O)(=O)Nc2ccc3oc(C)c(C(C)=O)c3c2)cc1,0.55% (inactive)
12,O=C(COc1cc2oc(=O)c3c(c2cc1Cl)CCC3)NCCCN1CCOCC1,6.36% (inactive)
13,CCO[C@@H]1OC(C(=O)NC2CC2)=C[C@H](C)[C@H]1CCCO,-0.48% (inactive)
14,CN(C(=O)COc1ccccc1)c1nnc(-c2ccncc2)s1,53.2% (active)
15,O=C(COc1ccc(Cl)cc1)Nc1ccc2oc(=O)ccc2c1,2.76% (inactive)
16,COC(=O)c1cc(C(=O)NC(C)C2CC3CCC2C3)cc([N+](=O)[O-])c1 (stereo not drawn),6.2% (inactive)
17,CCN(C(=O)COC(=O)CCC(=O)c1cccs1)C1CCCCC1,4.65% (inactive)
18,C=C(C)Cn1c(C)cc(C)c(S(=O)(=O)c2ccccc2C)c1=O,-0.53% (inactive)
19,COc1ccccc1-n1c(C)nc2cc(C(=O)NCc3ccc4c(c3)OCO4)ccc21,0.13% (inactive)
20,CCC(Cc1ccccc1)NC(=O)C1CCCCC1 (stereo not drawn),-3.87% (inactive)
21,O=C(CSc1nc(-c2ccccc2)cs1)Nc1cccc([N+](=O)[O-])c1,0.01% (inactive)
22,O=c1c2cc([N+](=O)[O-])ccc2nc2n1CCC2,3.1% (inactive)
23,Cc1cc(C(=O)OCC(=O)Nc2ccc(F)c(F)c2)c(C)o1,0.1% (inactive)
24,CC(C)Cc1nnc(N)s1,0.9% (inactive)
25,COc1ccc(NC2CC(=O)N(C)C2=O)cc1 (stereo not drawn),1.09% (inactive)

row,Compound,inhibition
1,CC/C(=N\NC(=O)c1c(C)nc2ccccn12)c1ccc(Cl)cc1,1.77% (inactive)
2,CSc1ccc(CN2CCC2(C)C(=O)NCc2ccccc2Br)cc1 (stereo not drawn),-0.17% (inactive)
3,COC(=O)C1=C(C)N(Cc2ccccc2)C(=NCCCOC(C)C)N[C@H]1c1ccccc1,-0.81% (inactive)
4,CC(C)Cn1cc(-c2cncc3nccn23)cn1,142% (active)
5,COc1cc(OC)cc(-c2c(-c3cccs3)c3cc(-c4ccc(OC)nc4)ccc3n2C)c1,1.28% (inactive)
6,c1ccc2c(c1)CSc1sccc1C2=C1CCNCC1,4.51% (inactive)
7,Cc1cc(C)c2c(c1)NP(=S)(c1ccccc1)N2 (stereo not drawn),34.4% (active)
8,O=C(CC(n1cncn1)C(Cl)(Cl)Cl)c1ccc([N+](=O)[O-])cc1 (stereo not drawn),5.32% (inactive)
9,Cc1cccc(NC(=O)c2ccc(S(=O)(=O)N(C)CC3CCCO3)cc2)c1C (stereo not drawn),-3.44% (inactive)
10,CCCc1cc(=O)[nH]c(SCC(=O)Nc2ccc(S(=O)(=O)N3CCCC3)cc2)n1,1.25% (inactive)
11,CCC(C)N(C(=O)CSc1ncnc2c1cnn2-c1ccccc1)C1CCS(=O)(=O)C1 (stereo not drawn),-2.78% (inactive)
12,O=S(=O)(c1ccc(F)cc1)N1CCN(C(=S)NC2CCCC2)CC1,0.47% (inactive)
13,CCCOc1ccc(-c2c(C(=O)N/N=C/c3ccco3)nnn2-c2nonc2N)cc1,4.8% (inactive)
14,COc1ccc(S(=O)(=O)N2CCOC2CNC(=O)C(=O)NCc2ccc(F)cc2)cc1 (stereo not drawn),-0.16% (inactive)
15,Cc1cccc(-c2cnc(C(O)c3ccc4ccccc4c3)[nH]2)c1 (stereo not drawn),-1.57% (inactive)
16,CCC(C)(C)C1CCC(=NNC(=O)c2ccc(Br)o2)CC1 (stereo not drawn),-1.67% (inactive)
17,COc1ccc(CCNC(=O)c2ccccc2-c2ccccc2C(=O)O)cc1OC,2.28% (inactive)
18,CC/C(=N/Nc1ccccc1)c1cnnc(SC)n1,0.39% (inactive)
19,NC(=O)CSc1nnc(-c2cccc(S(=O)(=O)N3CCOCC3)c2)o1,-1.59% (inactive)
20,Cc1cccc(CCNC(=O)Cn2ncc3c([nH]c4ccc(C)cc43)c2=O)c1,1.24% (inactive)
21,COc1cc2c(cc1OC)C1C(=O)c3cc(OS(C)(=O)=O)c(OC)cc3C1N(C)C2=O (stereo not drawn),3.73% (inactive)
22,CCN1C(=O)CS/C1=N\c1nccs1,-3.46% (inactive)
23,Cc1cc(=O)oc2c3c(cc(OCC(=O)NCC(O)c4ccccc4)c12)OC(C)(C)CC3 (stereo not drawn),49.2% (active)
